# Experimental data reported in PubChem BioAssay (NCATS).
# Inconclusive results are not listed. Entries that show only a call come without a potency. Values without a mark were called inactive. The source made the active and inactive calls. Calls come from the whole dose curve; as a rule, active = well fitted curve in the direction sought with a large enough effect; inconclusive = small, poorly fitted or top-dose-only effect, or another doubt; inactive = no such curve, though single readings can be large; an effect the other way counts as inactive or inconclusive.
# Assays:
# [1] = Quantitative High-Throughput drug screen in 47 multiple myeloma cell lines against the NCATS MIPE library collection: KMS28PE_JCRB cell viability assay (AID 1918983); note: nearly all actives have a fitted effect of over 35% in size; note: potency is the fitted concentration of half-maximal effect
# Outline: (§1)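 ATP-based CellTiter-Glo luminescence after 48 h drug exposure (37 °C, 5% CO2) of 500 myeloma cells per well. DMSO-only wells set 100% viability, media-only wells 0%; MIPE 4.0 library added by pin tool.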
# [2] = Quantitative High-Throughput drug screen in 47 multiple myeloma cell lines against the NCATS MIPE library collection: L363_DSMZ cell viability assay (AID 1918984); note: nearly all actives have a fitted effect of over 40% in size; note: potency is the fitted concentration of half-maximal effect
# Outline: as §1
# [3] = Quantitative High-Throughput drug screen in 47 multiple myeloma cell lines against the NCATS MIPE library collection: KMS34_JCRB cell viability assay (AID 1918985); note: nearly all actives have a fitted effect of over 40% in size; note: potency is the fitted concentration of half-maximal effect
# Outline: as §1
# [4] = Quantitative High-Throughput drug screen in 47 multiple myeloma cell lines against the NCATS MIPE library collection: OCIMY7_PLB cell viability assay (AID 1918987); details: OCI-MY7 myeloma viability, CellTiter-Glo ATP, 48 h; viability (% of DMSO): at 45.8 µM (top of the series); note: nearly all actives have a fitted effect of over 65% in size; note: potency is the fitted concentration of half-maximal effect
# Outline: as §1
# [5] = Quantitative High-Throughput drug screen in 47 multiple myeloma cell lines against the NCATS MIPE library collection: OCIMY5_PLB cell viability assay (AID 1918988); note: nearly all actives have a fitted effect of over 65% in size; note: potency is the fitted concentration of half-maximal effect
# Outline: as §1
# [6] = Quantitative High-Throughput drug screen in 47 multiple myeloma cell lines against the NCATS MIPE library collection: OPM1_PLB cell viability assay (AID 1918989); note: nearly all actives have a fitted effect of over 40% in size; note: potency is the fitted concentration of half-maximal effect
# Outline: as §1
# [7] = Quantitative High-Throughput drug screen in 47 multiple myeloma cell lines against the NCATS MIPE library collection: SKMM1_PLB cell viability assay (AID 1919863); details: SKMM1 myeloma viability, CellTiter-Glo ATP, 48 h; viability: stronger effect = lower value; note: nearly all actives have a fitted effect of over 35% in size; note: potency is the fitted concentration of half-maximal effect
# Outline: as §1
# [8] = Quantitative High-Throughput drug screen in 47 multiple myeloma cell lines against the NCATS MIPE library collection: U266_ATCC cell viability assay (AID 1919864); note: nearly all actives have a fitted effect of over 35% in size; note: potency is the fitted concentration of half-maximal effect
# Outline: as §1
# [9] = Quantitative High-Throughput drug screen in 47 multiple myeloma cell lines against the NCATS MIPE library collection: XG6_PLB cell viability assay (AID 1919865); note: nearly all actives have a fitted effect of over 40% in size; note: potency is the fitted concentration of half-maximal effect
# Outline: as §1
# [10] = Quantitative High-Throughput drug screen in 47 multiple myeloma cell lines against the NCATS MIPE library collection: VP6_DJ cell viability assay (AID 1919867); note: nearly all actives have a fitted effect of over 40% in size; note: potency is the fitted concentration of half-maximal effect
# Outline: as §1
# [11] = Quantitative High-Throughput drug screen in 47 multiple myeloma cell lines against the NCATS MIPE library collection: UTMC2_PLB cell viability assay (AID 1919868); details: CellTiter-Glo ATP luminescence, 48 h; viability (% of DMSO control): at 45.8 µM (top of the series); note: nearly all actives have a fitted effect of over 55% in size; note: potency is the fitted concentration of half-maximal effect
# Outline: as §1
# [12] = Quantitative High-Throughput drug screen in 47 multiple myeloma cell lines against the NCATS MIPE library collection: PE2_PLB cell viability assay (AID 1919869); note: nearly all actives have a fitted effect of over 35% in size; note: potency is the fitted concentration of half-maximal effect
# Outline: as §1
# [13] = Quantitative High-Throughput drug screen in 47 multiple myeloma cell lines against the NCATS MIPE library collection: PCM6_Riken cell viability assay (AID 1919870); note: nearly all actives have a fitted effect of over 30% in size; note: potency is the fitted concentration of half-maximal effect
# Outline: as §1
# [14] = Quantitative High-Throughput drug screen in 47 multiple myeloma cell lines against the NCATS MIPE library collection: RPMI8226_ATCC cell viability assay (AID 1919871); note: nearly all actives have a fitted effect of over 30% in size; note: potency is the fitted concentration of half-maximal effect
# Outline: as §1
# [15] = Quantitative High-Throughput drug screen in 47 multiple myeloma cell lines against the NCATS MIPE library collection: OPM2_DSMZ cell viability assay (AID 1919872); note: nearly all actives have a fitted effect of over 30% in size; note: potency is the fitted concentration of half-maximal effect
# Outline: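 Steps: seed 500 cells per well; pin-transfer MIPE 4.0 library; incubate 48 h at 37C, 5% CO2, humidified; add CellTiter-Glo, 5 min room temperature; read luminescence.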
# [16] = Quantitative High-Throughput drug screen in 47 multiple myeloma cell lines against the NCATS MIPE library collection: KMS11_JCRBsus cell viability assay (AID 1919873); note: nearly all actives have a fitted effect of over 50% in size; note: potency is the fitted concentration of half-maximal effect
# Outline: as §1
# [17] = Quantitative High-Throughput drug screen in 47 multiple myeloma cell lines against the NCATS MIPE library collection: KMS28BM_JCRB cell viability assay (AID 1919874); note: nearly all actives have a fitted effect of over 35% in size; note: potency is the fitted concentration of half-maximal effect
# Outline: as §1
# [18] = Quantitative High-Throughput drug screen in 47 multiple myeloma cell lines against the NCATS MIPE library collection: XG1_PLB cell viability assay (AID 1919866); note: nearly all actives have a fitted effect of over 35% in size; note: potency is the fitted concentration of half-maximal effect
# Outline: as §1
# [19] = molecular target: Cytochrome P450 2D6 (Homo sapiens) (UniProt P10635); test: qHTS for inhibitors of CYP2D6 against the NCATS DSHEA and TCM libraries (AID 1919972)
# Outline: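 CYP2D6 enzyme with pro-luciferin substrate in manufacturer buffer (typically 100 mM KPO4), preincubated 15 min RT with substances (most at 19.5 nM upward); NADPH regeneration system (1x) started 30–45 min RT reaction; P450-Glo luminescence read after 30 min; quinidine as intraplate control.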
# [20] = molecular target: Cytochrome P450 3A4 (Homo sapiens) (UniProt P08684); test: qHTS for inhibitors of CYP3A4 against the NCATS DSHEA and TCM libraries (AID 1919971);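 note: inhibition lowers luminescence from luciferin made by CYP3A4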
# Outline: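 Each CYP isoform and its pro-luciferin substrate, at isoform-specific final concentrations, were preincubated 15 min at RT with substances. NADPH regeneration solution (1x) started a 30-45 min reaction, and P450-Glo luminescence was read.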
# Cytochrome P450 3A4 (Homo sapiens), sequence (P08684 whole entry, looked up, canonical isoform): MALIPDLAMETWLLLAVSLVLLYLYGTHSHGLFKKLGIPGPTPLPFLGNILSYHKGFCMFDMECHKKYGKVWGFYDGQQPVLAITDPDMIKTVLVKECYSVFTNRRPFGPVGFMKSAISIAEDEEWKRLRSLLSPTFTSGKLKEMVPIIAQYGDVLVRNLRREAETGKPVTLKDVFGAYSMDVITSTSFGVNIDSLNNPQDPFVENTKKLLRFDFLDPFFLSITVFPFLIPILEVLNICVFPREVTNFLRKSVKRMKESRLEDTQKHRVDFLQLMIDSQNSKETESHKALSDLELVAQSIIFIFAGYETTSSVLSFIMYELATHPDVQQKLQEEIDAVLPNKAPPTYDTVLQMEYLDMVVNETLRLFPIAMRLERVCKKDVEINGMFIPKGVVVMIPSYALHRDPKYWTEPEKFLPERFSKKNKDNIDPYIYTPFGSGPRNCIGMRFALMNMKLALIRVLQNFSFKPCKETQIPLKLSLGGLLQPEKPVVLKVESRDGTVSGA
# Cytochrome P450 2D6 (Homo sapiens), sequence (P10635 whole entry, looked up): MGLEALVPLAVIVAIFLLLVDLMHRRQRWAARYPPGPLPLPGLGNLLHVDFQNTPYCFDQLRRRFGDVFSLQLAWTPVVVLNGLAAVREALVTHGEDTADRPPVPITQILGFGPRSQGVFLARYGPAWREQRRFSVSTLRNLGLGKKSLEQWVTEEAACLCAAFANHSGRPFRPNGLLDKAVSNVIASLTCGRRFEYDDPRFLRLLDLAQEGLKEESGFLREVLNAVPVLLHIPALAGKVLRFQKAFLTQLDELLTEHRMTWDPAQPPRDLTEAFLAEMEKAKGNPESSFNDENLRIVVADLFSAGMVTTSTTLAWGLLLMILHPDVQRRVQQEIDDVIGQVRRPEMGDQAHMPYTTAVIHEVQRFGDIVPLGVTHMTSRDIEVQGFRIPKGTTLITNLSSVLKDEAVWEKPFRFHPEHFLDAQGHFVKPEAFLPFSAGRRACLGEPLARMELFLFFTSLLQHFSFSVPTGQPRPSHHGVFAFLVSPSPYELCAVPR
smiles,measurement,setting,value
CCCCCCCCc1ccc(CCC(N)(CO)CO)cc1,Potency,[1],18.7 µM (active)
same,Potency,[2],4.18 µM (active)
same,Potency,[3],14.8 µM (active)
same,Potency,[4],11.8 µM (active)
same,Potency,[5],14.8 µM (active)
same,Potency,[6],4.69 µM (active)
same,Potency,[7],23.5 µM (active)
same,Potency,[8],16.6 µM (active)
same,Potency,[9],3.32 µM (active)
same,Potency,[10],4.69 µM (active)
same,Potency,[11],9.35 µM (active)
same,Potency,[12],8.33 µM (active)
same,Potency,[13],3.72 µM (active)
same,Potency,[14],9.35 µM (active)
same,Potency,[15],16.6 µM (active)
same,Potency,[16],7.43 µM (active)
same,Potency,[17],7.43 µM (active)
CCNC(=O)c1cc2c(-c3cc(OCCN4CCCC4)c(Cl)cc3Cl)nc(N)nc2s1,Potency,[1],1.87 µM (active)
same,Potency,[2],0.418 µM (active)
same,Potency,[3],1.32 µM (active)
same,Potency,[4],0.372 µM (active)
same,Potency,[5],0.743 µM (active)
same,Potency,[6],0.833 µM (active)
same,Potency,[8],1.05 µM (active)
same,Potency,[9],1.66 µM (active)
same,Potency,[18],0.833 µM (active)
same,Potency,[10],0.743 µM (active)
same,Potency,[11],1.48 µM (active)
same,Potency,[12],1.66 µM (active)
same,Potency,[13],0.743 µM (active)
same,Potency,[14],1.18 µM (active)
same,Potency,[15],2.96 µM (active)
same,Potency,[17],1.32 µM (active)
C=C(C)[C@@H]1CC[C@]2(C(=O)O)CC[C@]3(C)[C@H](CC[C@@H]4[C@@]5(C)CC[C@H](O)C(C)(C)[C@@H]5CC[C@]43C)[C@@H]12,outcome,[19],inactive
CCCc1nc(C(C)(C)O)c(C(=O)O)n1Cc1ccc(-c2ccccc2-c2nn[nH]n2)cc1,Potency,[1],inactive
same,Potency,[2],inactive
same,Potency,[3],inactive
same,viability,[7],131%
same,Potency,[9],inactive
same,Potency,[18],inactive
same,Potency,[12],inactive
same,Potency,[13],inactive
same,Potency,[14],inactive
same,Potency,[15],inactive
same,Potency,[16],inactive
same,Potency,[17],inactive
CC(=O)N[C@H]1[C@@H]([C@H](O)[C@H](O)CO)OC(C(=O)O)=C[C@@H]1N=C(N)N,Potency,[1],inactive
same,Potency,[2],inactive
same,Potency,[3],inactive
same,Potency,[6],inactive
same,Potency,[9],inactive
same,Potency,[18],inactive
same,Potency,[10],inactive
same,Potency,[12],inactive
same,Potency,[13],inactive
same,Potency,[14],inactive
same,Potency,[15],inactive
same,Potency,[16],inactive
same,Potency,[17],inactive
Cc1cncc2cccc(S(=O)(=O)N3CCCN(C(=O)CN)C[C@@H]3C)c12,Potency,[1],18.7 µM (active)
same,Potency,[2],inactive
same,Potency,[4],11.8 µM (active)
same,Potency,[5],1.48 µM (active)
same,Potency,[9],14.8 µM (active)
same,Potency,[18],20.9 µM (active)
same,Potency,[10],inactive
same,Potency,[11],5.9 µM (active)
same,Potency,[14],inactive
same,Potency,[17],1.18 µM (active)
C[C@H](NC(=O)C(C#N)=Cc1cccc(Br)n1)c1ccccc1,Potency,[1],3.72 µM (active)
same,Potency,[2],11.8 µM (active)
same,Potency,[4],0.743 µM (active)
same,Potency,[5],2.64 µM (active)
same,Potency,[6],2.09 µM (active)
same,Potency,[7],3.72 µM (active)
same,Potency,[8],6.62 µM (active)
same,Potency,[9],2.35 µM (active)
same,Potency,[18],2.09 µM (active)
same,Potency,[10],2.35 µM (active)
same,Potency,[11],3.32 µM (active)
same,Potency,[12],2.64 µM (active)
same,Potency,[13],2.09 µM (active)
same,Potency,[14],4.18 µM (active)
same,Potency,[15],7.43 µM (active)
same,Potency,[16],5.26 µM (active)
same,Potency,[17],7.43 µM (active)
CC(=O)N[C@@H]1[C@H](O[C@@H]2c3ccc(c(Cl)c3)Oc3cc4cc(c3O[C@H]3O[C@H](CO)[C@@H](O)[C@H](O)[C@H]3NC(=O)CCCCCCCC(C)C)Oc3ccc(cc3Cl)C[C@H]3NC(=O)[C@H](N)c5ccc(O)c(c5)Oc5cc(O)cc(c5)[C@H](NC3=O)C(=O)N[C@H]4C(=O)N[C@H]3C(=O)N[C@@H]2C(=O)N[C@@H](C(=O)O)c2cc(O)cc(O[C@H]4O[C@H](CO)[C@@H](O)[C@H](O)[C@H]4O)c2-c2cc3ccc2O)O[C@H](CO)[C@@H](O)[C@@H]1O,Potency,[1],inactive
same,Potency,[2],inactive
same,Potency,[3],inactive
same,Potency,[18],inactive
same,Potency,[10],inactive
same,Potency,[11],inactive
same,Potency,[12],inactive
same,Potency,[13],inactive
same,Potency,[14],inactive
same,Potency,[16],inactive
same,Potency,[17],inactive
O=C(O)C[C@H](O)C[C@H](O)C=Cc1c(C2CC2)nc2ccccc2c1-c1ccc(F)cc1,Potency,[1],14.8 µM (active)
same,Potency,[2],5.26 µM (active)
same,Potency,[4],2.35 µM (active)
same,Potency,[5],20.9 µM (active)
same,Potency,[6],2.64 µM (active)
same,Potency,[7],11.8 µM (active)
same,Potency,[9],18.7 µM (active)
same,Potency,[18],3.32 µM (active)
same,Potency,[10],16.6 µM (active)
same,Potency,[11],9.35 µM (active)
same,Potency,[12],4.69 µM (active)
same,Potency,[14],16.6 µM (active)
C[C@@]12C[C@@]3(O)O[C@@H](O1)[C@]1(COC(=O)c4ccccc4)[C@@H]3C[C@@]12O[C@@H]1O[C@H](CO)[C@@H](O)[C@H](O)[C@@H]1O,Potency,[1],inactive
same,Potency,[2],inactive
same,Potency,[4],inactive
same,Potency,[5],inactive
same,Potency,[6],inactive
same,Potency,[8],inactive
same,Potency,[9],inactive
same,Potency,[18],inactive
same,Potency,[10],2.64 µM (active)
same,Potency,[12],inactive
same,Potency,[13],inactive
same,Potency,[14],inactive
same,Potency,[15],inactive
same,Potency,[17],inactive
same,Potency,[20],inactive
CC(=O)O[C@H]1C[C@@H]2CC[C@H]3[C@H]4C[C@H]([N+]5(C)CCCCC5)[C@@H](OC(C)=O)[C@@]4(C)CC[C@@H]3[C@@]2(C)C[C@H]1N1CCCCC1,Potency,[1],0.332 µM (active)
same,Potency,[2],inactive
same,Potency,[4],inactive
same,Potency,[6],inactive
same,viability,[7],143%
same,Potency,[8],inactive
same,Potency,[9],inactive
same,Potency,[10],inactive
same,Potency,[11],inactive
same,Potency,[12],inactive
same,Potency,[13],inactive
same,Potency,[14],inactive
same,Potency,[17],inactive
CC(=O)O[C@@]12CO[C@H]1C[C@H](O)[C@@]1(C)C(=O)[C@H](O)C3=C(C)[C@@H](OC(=O)C(O)[C@@H](NC(=O)OC(C)(C)C)c4ccccc4)C[C@@](O)([C@@H](OC(=O)c4ccccc4)[C@@H]21)C3(C)C (stereo partly specified),Potency,[1],inactive
same,Potency,[2],inactive
same,Potency,[4],inactive
same,Potency,[5],inactive
same,viability,[7],60%
same,Potency,[9],inactive
same,Potency,[18],inactive
same,Potency,[10],inactive
same,Potency,[11],inactive
same,Potency,[12],inactive
same,Potency,[13],inactive
same,Potency,[15],inactive
same,Potency,[16],inactive
same,Potency,[17],inactive
